Experimental data published in PubChem BioAssay (NCATS).
Inconclusive results are not listed. A number with no mark means an inactive call. The call rests on the fitted dose curve; in most records, active means well fitted inhibition curve with a large enough effect; inconclusive means small, poorly fitted or top-dose-only effect; inactive means no such curve, though single readings can be large or run the other way.

Assay: NS1 protein of Zika virus - qHTS assay to identify small molecule inhibitors in human HEK 293 cells (AID 1347053);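 further: plate controls were infected untreated cells for no effect and uninfected cells for full effect; nearly all actives have a fitted effect of over 55% in size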
Settings: HEK293 ZIKV MR766 infection, NS1 TR-FRET, 24 h; series mostly up to 46.1 µM; activity change, negative = inhibition: at the top concentration
In short: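 Inhibition of NS1 expression was scored in HEK 293 cells given compound 1 h ahead of MR766 virus (MOI = 0.5). Following 24 h at 37 C, two anti-NS1 antibodies generated a TR-FRET signal, scaled between uninfected and infected controls.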

| SMILES | activity change, negative = inhibition |
| --- | --- |
| CCCCCCCCC(=O)NCc1ccc(O)c(OC)c1 | -6% |
| CCN1CCCC1CNC(=O)C(O)(c1ccccc1)c1ccccc1 (stereo not drawn) | 1.92% |
| CCS(=O)(=O)C(C)(C)S(=O)(=O)CC | -15.9% |
| C[C@]12C=CC(=O)C=C1CC[C@@H]1[C@@H]2CC[C@@]2(C)[C@H]1CC[C@]2(C)O | -20.3% |
| C[C@H](CN1CCOCC1)C(C(=O)N1CCCC1)(c1ccccc1)c1ccccc1 | 5.28% [at 92.8 µM] |
| CCCC(C)C1(CC)C(=O)N=C(S)NC1=O (stereo not drawn) | -1.31% |
| N#Cc1nn(-c2c(Cl)cc(C(F)(F)F)cc2Cl)c(N)c1S(=O)C(F)(F)F (stereo not drawn) | 4.13% |
| CCOC(=O)c1cncn1C(C)c1ccccc1 (stereo not drawn) | 1.71% |
| CC(C)=CCN1CC[C@@]2(C)c3cc(O)ccc3C[C@@H]1[C@@H]2C | -1.52% [at 92.8 µM] |
| CNC(C)Cc1ccc2c(c1)OCO2 (stereo not drawn) | -22.3% [at 92.8 µM] |
| CCOC(=O)NC(C)(C)Cc1ccc(Cl)cc1 | -16% |
| CNC(C)Cc1ccccc1OC (stereo not drawn) | -24.7% |
| C=CCN1CC[C@]23CCCC[C@H]2[C@H]1Cc1ccc(O)cc13 | 0.131% |
| O=C(N[C@@H]1N=C(c2ccccc2F)c2cccc3c2N(CC3)C1=O)c1cc2ccccc2[nH]1 | 11.9% |
| C#C[C@]1(O)C=C[C@H]2[C@@H]3CCC4=CC(=O)CC[C@@H]4[C@H]3CC[C@@]21CC | -0.612% |
| CCC(=O)C(CCN(C)C)(c1ccccc1)c1ccccc1 | -1.89% |
| CC#C[C@]1(O)CC[C@H]2[C@@H]3C[C@H](C)C4=CC(=O)CC[C@]4(C)[C@H]3CC[C@@]21C | -0.384% |
| C[C@]12CC[C@H]3[C@@H](CCC4=CC(=O)CC[C@@]43C)[C@@H]1CC[C@@H]2C(=O)O | -15.4% |
